tim23-1 inh = growth inhibitors of tim23-1 mutant yeast, primary screen, luminescence, uHTS; S. cerevisiae tim23-1 growth, BacTiter-Glo luminescence, 24 h; inhibition, % at 20 µM; hit rate 1.3% among 330,000; AID 463212, 2010;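 active means growth inhibition of the mutant yeast at or above 50%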;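 further: temperature-sensitive mutant grown at 25 °C; plate controls were DMSO-treated mutant yeast for no effect and medium wells lacking yeast for full effect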
Mdm2 MdmX PPI = inhibitors of human Mdm2-MdmX association, primary screen, cell-based, luminescence, split luciferase, SaOS-2, uHTS; SaOS-2 split-luciferase Mdm2/MdmX complementation; Protein Mdm4 (Homo sapiens) + E3 ubiquitin-protein ligase Mdm2 (Homo sapiens), …; hit rate 3% among 330,000; inhibition, % at 8 µM;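 active means inhibition of at least 50% at 8 µM in the primary screen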
Target sequence (O15151 whole entry, looked up): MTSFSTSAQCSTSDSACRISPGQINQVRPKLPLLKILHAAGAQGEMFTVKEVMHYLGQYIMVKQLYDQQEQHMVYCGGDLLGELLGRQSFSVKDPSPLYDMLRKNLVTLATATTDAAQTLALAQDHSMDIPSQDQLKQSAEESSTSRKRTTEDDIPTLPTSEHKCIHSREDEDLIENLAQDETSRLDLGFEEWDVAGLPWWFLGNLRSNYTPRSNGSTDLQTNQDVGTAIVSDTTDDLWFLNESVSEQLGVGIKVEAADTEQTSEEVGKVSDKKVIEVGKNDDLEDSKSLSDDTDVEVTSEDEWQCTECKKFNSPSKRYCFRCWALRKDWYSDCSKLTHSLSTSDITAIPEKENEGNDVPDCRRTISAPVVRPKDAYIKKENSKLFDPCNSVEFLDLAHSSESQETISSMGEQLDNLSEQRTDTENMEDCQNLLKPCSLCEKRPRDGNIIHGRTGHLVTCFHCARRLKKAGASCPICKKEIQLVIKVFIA
Target sequence (Q00987 whole entry, looked up): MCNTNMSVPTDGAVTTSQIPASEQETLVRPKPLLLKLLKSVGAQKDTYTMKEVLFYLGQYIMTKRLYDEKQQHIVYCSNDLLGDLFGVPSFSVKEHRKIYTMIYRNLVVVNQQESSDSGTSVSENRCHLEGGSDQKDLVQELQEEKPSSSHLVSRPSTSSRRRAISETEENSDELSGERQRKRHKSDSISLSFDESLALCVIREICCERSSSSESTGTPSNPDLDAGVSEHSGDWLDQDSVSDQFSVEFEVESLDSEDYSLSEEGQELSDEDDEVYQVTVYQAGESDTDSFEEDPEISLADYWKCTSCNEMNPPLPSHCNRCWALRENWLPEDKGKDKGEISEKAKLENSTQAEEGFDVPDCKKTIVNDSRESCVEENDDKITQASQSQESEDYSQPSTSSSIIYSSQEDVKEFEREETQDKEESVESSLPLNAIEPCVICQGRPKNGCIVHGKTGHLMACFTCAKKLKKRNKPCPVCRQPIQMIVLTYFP
MPTP block = mitochondrial permeability transition pore inhibitors, primary screen, biochemical, isolated mouse mitochondria, absorbance; Ca2+ swelling absorbance, 30 min; inhibition, % at 10 µM; hit rate 1.4% among 360,000; AID 602449, 2012;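 active means inhibition of 50% or more, scaled per plate between neutral and stimulator controls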;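 further: 0% = DMSO wells given calcium and 100% = 1 mM EGTA wells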
tim10-1 inh = growth inhibitors of tim10-1 mutant yeast, primary screen, luminescence, uHTS; inhibition, % at 20 µM; hit rate 2.2% among 330,000; S. cerevisiae tim10-1 ts strain growth, BacTiter-Glo, 24 h; AID 463190, 2010;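 active means inhibition of at least 40%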;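 further: mutant grown at 25 °C; 0% = DMSO wells with yeast and 100% = wells holding no yeast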
TIM10 inh = growth inhibitors of isogenic TIM10 control yeast, primary screen, counter-screen for tim10-1 yeast inhibitor project, luminescence, uHTS; S. cerevisiae TIM10 strain growth, BacTiter-Glo luminescence, 24 h; inhibition, % at 10 µM; hit rate 1.4% among 330,000;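 active means inhibition of 40% or more at the single tested concentration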;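 further: wild-type TIM10 isogenic control strain grown at permissive 25 °C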
Mdm2-MdmX conf = Mdm2-MdmX complex disruptors, retested hits, confirmation, luminescence, single concentration; inhibition, % at 8 µM; hit rate 55% among 10,000; Mdm2-MdmX binding, luminescent assay; AID 489028, 2010; shares compounds with Mdm2 MdmX PPI; in the data active means inhibition above about 40%
FLuc counter = full-length luciferase signal inhibition, confirmation, counter-screen for Mdm2/MdmX interaction inhibitor project, cell-based, single concentration, SaOS-2 | shares compounds with Mdm2 MdmX PPI | SaOS-2 full-length luciferase counterscreen, luminescence | inhibition, % at 8 µM | hit rate 77% among 6,200 | AID 504607, 2011;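 active means mean inhibition at 8 µM reaching about 37%, which flags the compound as non-specific, limit read from the data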;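 further: p53-null SaOS-2 cells with luciferase driven by a doxycycline-inducible promoter; compound on cells about two nights before reading with doxycycline added after day one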
An asterisk follows results filed as active; nt = not tested or not shown. An excerpt weighted towards active compounds, which were near 6.3% of everything screened.

SMILES	tim23-1 inh	Mdm2 MdmX PPI	MPTP block	tim10-1 inh	TIM10 inh	Mdm2-MdmX conf	others
CCOc1cc(-c2nc(-c3ccccc3)c(-c3cc([N+](=O)[O-])ccc3C)[nH]2)ccc1O	37	57*	16	27	23	13
O=S(=O)(Nc1ccc2c3c(cccc13)CC2)c1ccc(F)cc1	40	11	2	9	0	nt
Cc1ccc(NC(=S)NC(=O)c2ccc(F)cc2)cc1S(=O)(=O)Nc1cccc(Cl)c1	-34	67*	1	12	-28	54*	FLuc counter=108*
Nc1[nH]c(C(=O)c2ccccc2)c(-c2ccc(Cl)c(F)c2)c1C(=O)NCCc1c[nH]c2ccccc12	nt	nt	1	nt	nt	nt
CCCCN(C)CCNC(=S)Nc1ccc2nc(N3CCN(CC)CC3)cc(C)c2c1	-20	74*	1	-18	-24	36	FLuc counter=51*
COc1ccc2cc(CN(CC3CCCO3)C(=S)Nc3ccccc3)c(=O)[nH]c2c1 (centres undefined)	49	52*	-4	31	36	51*	FLuc counter=57*
Nc1nc(C23CC4CC(CC(Cl)(C4)C2)C3)cs1	38	-13	0	29	29	nt
O=C(NCC(c1cccs1)N1CCOCC1)c1cn(-c2ccccc2)nc1-c1ccc(Cl)cc1 (centres undefined)	25	63*	-2	18	13	25
Cc1cc2nc(-c3ccc(SCC(=O)Nc4ccc(S(=O)(=O)N5CCCC5)cc4)nc3)[nH]c2cc1C	2	69*	2	26	-3	-8
CCCNC(=O)C1(C)CCCN(C(=O)c2cccc(OC(F)(F)F)c2)C1 (centres undefined)	nt	nt	2	nt	nt	nt
O=C(Nc1ccc(C(O)c2ccccc2)cc1)[C@H]1C[C@H](O)[C@@H](CO)O1 (some centres undefined)	nt	nt	0	nt	nt	nt
Cc1cc(/C=C2/C(=O)NN(c3ccccc3)C2=O)c(C)n1-c1ccc(O)cc1	-1	52*	1	4	-7	75*	FLuc counter=116*
COc1ccc(-n2c(CCc3ccccc3)nnc2SCC(=O)NCc2ccccc2)cc1	5	-7	-8	30	20	nt
CC(c1ccc2ccccc2c1)c1ccccc1C(=O)O (centres undefined)	nt	nt	-2	nt	nt	nt
Cc1nn(C)c(C)c1NC(=O)CSc1nc(C2CC2)nc2c1cnn2-c1ccccc1	-3	43	2	5	15	nt
Cc1nn(CC(=O)Nc2cccc(Cl)c2)c(=O)c2cc(-c3ccccc3)nn12	7	56*	2	24	1	12
CN(c1ccc(F)cc1)S(=O)(=O)c1ccc(Cl)c(C(=O)Nc2ccncc2)c1	4	52*	50	-1	-5	28
CCc1ccc(NC(=O)c2ccc3c(c2)C(=O)N(CCOC)C3Nc2ccc(CC)cc2)cc1 (centres undefined)	-12	81*	2	-7	-13	40*	FLuc counter=99*
Cc1ccc(NC(=S)NCCC2=CCCCC2)cc1	14	-30	0	25	-7	nt
Cc1cc(NC(c2ccc(Cl)cc2)c2ccc3cccnc3c2O)no1 (centres undefined)	44	63*	-2	18	17	82*	FLuc counter=27
CCOC(=O)[C@]12CCCC=C1N(Cc1ccccc1)C(=O)[C@H](CC(=O)N1CCN(C(=O)c3ccco3)CC1)C2	nt	nt	0	nt	nt	nt
COCCOC(=O)C1=C(C)NC(=O)N(C(C)=O)C1c1ccc(Cl)cc1 (centres undefined)	24	12	0	-1	-13	nt
CCOC(=O)c1c(NC(=O)CCS(=O)(=O)c2ccccc2)sc2c1CC(C)(C)NC2(C)C	17	14	1	5	-1	nt
CCC(=O)N(C)C[C@H]1Oc2cc(-c3cccnc3)ccc2S(=O)(=O)N([C@H](C)CO)C[C@H]1C	nt	nt	1	nt	nt	nt
COc1cccc(C(=O)NNS(=O)(=O)c2ccccc2)c1	nt	nt	2	nt	nt	nt
SMILES	tim23-1 inh	Mdm2 MdmX PPI	MPTP block	tim10-1 inh	TIM10 inh	Mdm2-MdmX conf	others
CN1CCC(=C2c3ccccc3CCc3sccc32)CC1	-2	60*	6	6	-2	26
COC(=O)c1ccc2nc(NC(=O)CCS(=O)(=O)c3ccccc3)sc2c1	26	91*	0	28	16	68*	FLuc counter=27
CCOc1cc(N2CCOCC2)c(OCC)cc1NC(=O)COC(=O)c1cc2ccccc2cc1O	-8	25	0	8	8	nt
CC1CCCC/C1=N\NC(=S)Nc1ccccc1 (centres undefined)	24	-3	1	23	28	nt
Cn1c(Oc2cccnc2CN2CCCC2)nc2cc(-c3cccc(C(F)(F)F)c3)sc2c1=O	nt	nt	0	nt	nt	nt
CCN1CCN(Cc2ccc(NC(=O)c3cc(NC(=O)c4cnnc5ccccc45)cc(OC)c3)cc2C(F)(F)F)CC1	21	52*	-4	-1	7	26
CN1CCN(CCCNC(=O)c2ccc3c(Cl)c4c(nc3c2)CCCC4)CC1	-14	76*	-1	0	-2	42*	FLuc counter=58*
CCOc1cc(C(=O)O/N=C(\N)c2ccccn2)cc(OCC)c1OCC	40	77*	0	31	39	68*	FLuc counter=85*
CCCCNC(=O)c1ccc(/C=C2\Oc3ccccc3N(C)C2=O)cc1	-6	10	1	20	5	nt
COc1ccc(NC(=O)c2cnn(-c3ccccc3)c2C)c(OC)c1	12	-31	2	5	7	nt
COC1=C(N)C(=O)c2nc(-c3nc(C(=O)O)c(C)c(-c4ccc(OC)c(OC)c4O)c3N)ccc2C1=O	-2	100*	nt	-63	-57	100*	FLuc counter=2
Cc1ccc(C(=O)NCc2ccc3c(c2)OCO3)c(Cl)c1	nt	nt	-1	nt	nt	nt
COc1cccc(C(C)(O)c2nc(-c3cccc(C(C)C)c3)cs2)c1 (centres undefined)	nt	nt	4	nt	nt	nt
Cc1cc(C)c2nc(NNC(=O)c3ccc(S(=O)(=O)N4CCCC(C)C4)cc3)sc2c1 (centres undefined)	31	83*	1	-5	-55	86*	FLuc counter=45*
C=CCn1c(SCC(=O)C(C)(C)C)nnc1-c1cccs1	18	6	0	17	1	nt

Screening data deposited in PubChem BioAssay by Sanford-Burnham Center for Chemical Genomics.
